This assay is described as follows: yeast proliferation inhibition, dose response, BY4741, OD595, 24 h (AID 489042). The following applies: S. cerevisiae BY4741 growth, flow cytometer event count, 7 d (AID 449753), stronger effect = higher value. (In general: A flow cytometer gives signals particle by particle.)

Molecules are shown by their SMILES. A number with no mark means an inactive call. The source made the active and inactive calls. No stated cut-off is given here; in the data, active means inhibition score above about 11; inactive means the rest.

Turning to `C#CCSc1nnc(-c2ccc([N+](=O)[O-])cc2)o1`, the inhibition score is 0.
The same measure for `COC(=O)c1cccc2nc3c(C(C)O)cccc3nc12` (centres undefined): 0; for `C=CCOn1c(=O)c(-c2cccs2)[n+]([O-])c2ccccc21`: 0; for `CCCCCNC(=O)C(=O)C1C(=O)Nc2ccccc21` (centres undefined): 0.
As to `COc1ccc2cc(C3CC(c4ccco4)=NN3S(=O)(=O)c3ccccc3)c(Cl)nc2c1` (centres undefined), the inhibition score is 0.
The same measure for `O=C(Nc1ccc2nc3ccccc3nc2c1)c1ccc(Br)cc1`: 0.
As to `O=C(OCc1c(F)cccc1Cl)c1cnc2ccccc2n1`, the inhibition score was 0.
As to `NC(=O)CSc1nnc(-c2ccc([N+](=O)[O-])cc2)o1`, the inhibition score was 0.
As for `CCN(CC)C(=O)c1ccc2nc3ccccc3nc2c1`, the inhibition score was 0.
As for `O=C(CN1CCN(c2ccccn2)CC1)Nc1ccccc1F`, the inhibition score was 0.
The same measure for `c1ccc2nc3ccccc3nc2c1`: 0.
The same measure for `COc1ccc2nc3ccccc3nc2c1NC(=O)c1ccccc1Cl`: 0.
With `COc1ccc2c3c(cccc13)N(C)N=C2C` the figure was 0; with `COc1ccc2nc3cccc(OC)c3nc2c1`, 0.
Consider `O=C(Nc1cccc(Cl)c1)Nc1ccc2nccnc2c1`, for which the inhibition score was 0.
With `COc1ccc2c(c1)c1nnc(SC)nc1n2C` the figure was 0; with `CSc1nnc2c3cc(F)ccc3n(C)c2n1`, 0; with `COc1ccc2nc3ccccc3nc2c1`, 0.
For `CC(C)(C)n1nc(-c2ccc(F)cc2)c2c(N)ncnc21`, the inhibition score was 0.
With `C/C(=N\Nc1ncnc2sc(C)c(C)c12)c1ccccn1` the figure was 10; with `C[C@@]12C(=O)OC(=O)[C@]1(C)C1CCC2O1`, 11 (active); with `COc1ccc2nc3ccccc3nc2c1N`, 0.
The same measure for `O=C(/C=C/c1cccs1)NC(=S)NNC(=O)Cc1cccs1`: 11 (active).
With `CNC(=O)c1cccc2nc3ccccc3nc12` the figure was 0; with `Cc1ccc(-c2nn(C(C)(C)C)c3ncnc(N)c23)cc1`, 0.
Take `O=C(/C=C/c1ccccc1)NC(=S)NNC(=O)Cc1cccs1`: the inhibition score is 0.
On to `CCN(CC)C(=O)CSc1nnc(-c2cccc(OC)c2)o1`, for which the inhibition score is 0.
The same measure for `Cc1ccccc1NC(=O)c1cccc2nc3ccccc3nc12`: 0; for `CC(C)OC(=O)CSc1nnc(-c2ccc(Cl)cc2Cl)o1`: 0.

The record behind these values is PubChem BioAssay AID489042 (NMMLSC, 2010).
